Screening data: PubChem BioAssay, The Scripps Research Institute Molecular Screening Center
Compounds with a hit are over-represented: about 2.3% of the library has one in this group of screens.
CHRM1 PAM: human CHRM1 positive allosteric modulation. AID 588819. activation, % at 3 µM. CHO-K1 hM1, Fluo-8 calcium fluorescence, ACh EC20; 0% = ACh EC20, 100% = maximal ACh. hit rate 0.088% among 360,000. P11229; in the data active = activation above about 19%, passing the limit was not always enough
Target sequence (P11229 whole entry, looked up): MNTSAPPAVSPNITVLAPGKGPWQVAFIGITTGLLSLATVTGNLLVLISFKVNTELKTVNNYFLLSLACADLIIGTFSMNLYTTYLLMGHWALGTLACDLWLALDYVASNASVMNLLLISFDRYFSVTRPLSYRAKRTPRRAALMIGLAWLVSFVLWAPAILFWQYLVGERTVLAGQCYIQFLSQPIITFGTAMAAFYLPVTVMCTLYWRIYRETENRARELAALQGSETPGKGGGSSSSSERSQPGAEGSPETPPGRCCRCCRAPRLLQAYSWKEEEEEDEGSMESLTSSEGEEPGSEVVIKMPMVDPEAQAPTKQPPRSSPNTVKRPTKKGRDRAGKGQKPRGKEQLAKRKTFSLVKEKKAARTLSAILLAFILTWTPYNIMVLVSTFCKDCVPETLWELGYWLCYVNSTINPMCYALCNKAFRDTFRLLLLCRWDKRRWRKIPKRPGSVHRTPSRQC
CHO-K1 Ca ag: counter-screen for M1 agonists: effect in parental CHO-K1 cells | AID 602248 | Fluo-8 calcium fluorescence; scaled to maximal ATP response, vehicle zero | activation, % at 3 µM | hit rate 0.48% among 360,000; in the data active = activation above about 15%;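 note: untransfected CHO-K1 host cells lacking M1 receptor as counterscreen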
M1 ag: activates human CHRM1 receptor; P11229; CHO-K1 hM1, Fluo-8 calcium fluorescence, agonist mode; 0% DMSO, 100% acetylcholine EC100; activation, % at 3 µM; hit rate 0.33% among 360,000;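 active = activation above the run's mean compound activation plus 3 SD, cut at about 16% in these data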;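 note: peak over basal fluorescence ratio within a 140 s kinetic read after compound addition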
CHO-K1 Ca PAM: nonselective activator or artifact in parental CHO-K1 calcium assay. activation, % at 3 µM. hit rate 0.02% among 360,000. ATP EC20, Fluo-8 calcium fluorescence; 0% at ATP EC20, 100% at ATP max;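 active = activation above the run cutoff, the mean activation of all test compounds plus 3 SD, cut at about 40% in these data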;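 note: peak over basal fluorescence ratio in a 140 s read after ATP addition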
M1 antag: antagonists of human M1 muscarinic receptor | inhibition, % at 3 µM | P11229 | CHO-K1 hM1, Fluo-8 calcium fluorescence, ACh EC80 antagonist | hit rate 1.3% among 360,000;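 active = percent inhibition above its own plate's cutoff, namely the mean of that plate's compound wells plus 3 SD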;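 note: peak over basal fluorescence ratio during 140 s after agonist addition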
CHO-K1 Ca antag: counter-screen for M1 antagonists: effect in parental CHO-K1 cells; ATP-induced calcium, Fluo-8 fluorescence; inhibition, % at 3 µM; hit rate 0.6% among 360,000;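 active = inhibition above a per-plate cutoff, the plate's mean sample inhibition plus 3 SD, cut at about 24% in these data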
A number is an active result; i = inactive; nt = no result given; ! = not active in a repeat.

SMILES | CHRM1 PAM | CHO-K1 Ca ag | M1 ag | CHO-K1 Ca PAM | M1 antag | CHO-K1 Ca antag
O=C(Nc1ncccc1O)c1ccc(Cl)c(S(=O)(=O)N2CCCCC2)c1 | i | i | i | i | i | 38
COc1ccc(N=Cc2oc3ccc4ccccc4c3c2O)cc1 | i | 24.4 | i | i | i | i
CCCC(O)(CCN1CCOCC1)c1ccc(Cl)cc1 (configuration not stated) | i | i | i | i | 45 | i
CC(=O)c1ccc(NC(=S)NC(NC(=O)c2ccco2)C(Cl)(Cl)Cl)cc1 (configuration not stated) | i | i | 17 | i | i | i
CC(=O)N(c1ccc(C)cc1)C1C=CS(=O)(=O)C1 (configuration not stated) | i | i | i | i | i | 23.8
CCn1c(SCC(=O)NCCc2ccc(F)cc2)nnc1-c1cccs1 | i | i | i | i | i | 26
Cc1nnc(SCC(=O)Nc2cccc(S(=O)(=O)N(C)c3ccccc3)c2)s1 | i | i | i | i | 36.0 | i
Cc1cccc(NS(=O)(=O)c2cccc(C(=O)NCC(c3ccco3)N3CCCCC3)c2)c1 (configuration not stated) | i | i | i | i | i | i
Cc1ccc2c(c1)nnn2C1CCN(S(=O)(=O)c2ccc(C(=O)N3C(C)CCCC3C)cc2)CC1 (configuration not stated) | i | i | i | i | 33 | i
O=S1(=O)CC(N2CC=CC2)CN1Cc1cn(Cc2cccc(C(F)(F)F)c2)nn1 (configuration not stated) | nt | i | nt | i | nt | i
Fc1ccccc1NC(=S)N1CCN(Cc2ccccc2)CC1 | i | i | i | i | i | i
CCCn1c(CC)nc([N+](=O)[O-])c1Sc1ncn[nH]1 | i | i | i | i | i | i
CN1CCN(CCc2nc3cc(NC(=O)c4ccco4)ccc3n2C)CC1 | i | i | i | i | i | i
CC(C)c1cc(=O)oc2c3c4c(cc12)CCCN4CCC3 | i | i | i | i | i | i
Cc1sc2ncnc(NC3CCN(Cc4ccccc4)CC3)c2c1C | i | i | i | i | 43 | i
Cc1ccc(/C=C2\SC(N3CCN(C(c4ccccc4)c4ccccc4)CC3)=NC2=O)o1 | i | i | i | i | 52 | i
CC1CCCCC1NC(=O)CNC(=O)c1ccco1 (configuration not stated) | i | i | i | i | i | i
Cc1cccc(C)c1NC(=O)CN(C)C(C)C(=O)Nc1ccccc1-c1ccccc1 (configuration not stated) | i | i | i | i | i | i
CCCCCCCCCCCCCCCC[N+](C)(C)Cc1ccc(F)cc1 | i | i | i | i | 43.8 | i
OC(c1cccc(Cl)c1)c1nc(/C=C/c2ccccc2)cs1 (configuration not stated) | i | i | i | i | i | i
CCOC(=O)Cn1c(-c2ccccc2)cc(SC)c(C#N)c1=O | i | i | i | i | 51.7 | i
CCN(CC)CCNC(=O)CNC(=O)c1nn(-c2ccc(OC)cc2)c(=O)c2ccccc12 | i | i | i | i | i | i
O=C(Oc1ccc(Cl)c2cccnc12)C12CC3CC(CC(C3)C1)C2 | i | i | i | i | i | i
CC(=O)c1c(C)[nH]c(C(=O)CN2C(=O)NC(C)(c3ccc(C)cc3)C2=O)c1C (configuration not stated) | i | i | 26.5 | i | i | i
O=C(c1ccccc1F)n1c2c(c3ccccc31)CCCC2 | i | i | i | i | i | i
SMILES | CHRM1 PAM | CHO-K1 Ca ag | M1 ag | CHO-K1 Ca PAM | M1 antag | CHO-K1 Ca antag
O=[N+]([O-])c1ccccc1NC1CCN(Cc2ccccc2)CC1 | i | i | i | i | 47 | i
CC(C)N(CCNC(=O)C1CCCN(c2ncnc3c2nc2n3CCCCC2)C1)Cc1ccccc1 (configuration not stated) | i | i | i | i | 38.0 | i
CCN(CC)CCCNC(=O)C1c2ccccc2Oc2ccccc21 | i | i | i | i | 49 | i
CCN(CC)S(=O)(=O)c1cc(NC(=O)c2cc(-c3ccccn3)nc3ccccc23)ccc1C | i | i | i | i | i | i
CCn1c(CNC(=O)c2ccccc2F)nnc1SCC(=O)Nc1nncs1 | i | i | i | i | i | i
CC(NC(=O)COC(=O)CN1C(=O)NC2(CCCC2)C1=O)c1ccc(F)cc1 (configuration not stated) | i | i | i | i | i | i
COc1cc(/C=C(\C#N)c2nc3ccccc3o2)ccc1O | i | 45.3 | 35.4 | i | 40.4 | 30.3
CCOc1ccc(C(C)=O)cc1COC(=O)CNC(=O)C12CC3CC(CC(C3)C1)C2 | i | i | i | i | i | i
CSc1cccc(CN2CCC(CO)(Cc3cccc(C(F)(F)F)c3)CC2)c1 | i | i | i | i | 31 | i
O=c1oc(-c2ccccc2NS(=O)(=O)c2ccccc2)nc2ccccc12 | i | i | i | i | i | 29.1
CC1CCCN(c2ccc(C(=O)OCn3nnc4ccccc4c3=O)cc2[N+](=O)[O-])C1 (configuration not stated) | i | i | i | i | i | i
CCOc1ccc2noc3c2c1C(=O)c1ccccc1-3 | i | i | 22 | i | i | i
O=C(/C=C/c1cccs1)Nc1nccs1 | i | i | i | i | i | i
CC1(C(=O)Nc2ccc(Cl)c(Cl)c2)CCN1C(=O)C1CCCCC1 (configuration not stated) | i | i | i | i | i | i
CCC(C(=O)NC1CCCCC1)n1c(SCc2cccc(F)c2)nc2ccncc21 (configuration not stated) | i | i | i | i | 45 | i
C=CCN1C(=O)/C(=C/c2ccc(OC(C)=O)c(OCC)c2[N+](=O)[O-])SC1=S | i | i | i | i | i | 25
COCCCNC(=O)C1c2ccccc2Oc2ccccc21 | i | i | i | i | i | i
c1ccc(-c2c[n+]3c(n2-c2ccccc2)SCC3)cc1 | i | i | i | i | i | i
O=C1Nc2ccccc2/C1=N\N=C\C1=C(N2CCOCC2)C(=C\c2ccccc2)/CC1 | i | i | i | i | 30 | i
COc1ccc(/C=C2\SC(=O)N(CC(=O)NCCCn3ccnc3)C2=O)cc1 | i | i | i | i | i | i
Cc1cc2nc(-c3nnnn3-c3c(C)cccc3C)c(=O)[nH]c2cc1C | nt | i | nt | i | nt | 24
O=C(NCC(c1ccco1)N1CCCCC1)C(c1ccccc1)c1ccccc1 (configuration not stated) | i | i | i | i | 78 | i
O=C(CN1CCCCC1)N1c2ccccc2Oc2ccccc21 | i | i | i | i | 75 | i
CN1CCN(CC(=O)N2c3ccccc3Sc3ccccc32)CC1 | i | i | i | i | 100 | i
